# According to PubChem BioAssay (Tox21):
# Several values for one entry are separate records, joined by “and”; a condition that tells them apart may be missing. Equal entries are not always repeated. Inconclusive results are not listed. Entries that show only a call come without a potency. Some structures have more than one record in an assay (separate samples or runs), and their calls can disagree. Activity calls are given as the source filed them. Unless noted, calls follow the shape of the full dose curve.
# Experiments:
# [1] = Nuclear factor erythroid 2-related factor 2/antioxidant responsive element (Nrf2/ARE) small molecule agonists: qHTS cell viability counter screen in human keratinocytes (AID 1919968; active = well fitted curve in the direction sought with a large enough effect in the repeat runs; an effect the other way counts as inactive or inconclusive; also: nearly all actives have a fitted effect of over 55% in size; also: potency is read from the fitted curve at half-maximal effect)
# Summary of the method: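 KeratinoSens cells (HaCaT keratinocytes stably carrying an ARE-luciferase reporter) were seeded at 1,500 cells/well and rested 5 h at 37 C/5% CO2. They were then exposed to compounds in DMSO for 23 h. Viability was read by CellTiter-Fluor fluorescence after 1 h.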
# [2] = Nuclear factor erythroid 2-related factor 2/antioxidant responsive element (Nrf2/ARE) small molecule agonists: luciferase reporter gene qHTS assay in human keratinocytes (AID 1919969); also: nearly all actives have a fitted effect of over 35% in size; also: potency is read from the fitted curve at half-maximal effect
# [3] = G protein-coupled receptor (GPCR) small molecule agonists, calcium flux assay: HEK293 wild type cell line counter screen (AID 1920065)
# Summary of the method: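 Cells were plated and cultured 18 h at 37 C/5% CO2, then loaded with calcium dye for 1 h at 37 C. Compounds in DMSO were pin-transferred in agonist mode, and fluorescence (Ex/Em 480/540) was read kinetically for 3 min at 1 s intervals.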
# [4] = p53 small molecule agonists, cell-based qHTS assay with human liver microsomes (AID 1963577)
# Summary of the method: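 Fluorescence of the beta-lactamase reporter in p53RE-bla cells, detected with LiveBLAzer substrate (2 h, room temperature, dark), served as the read-out after 16 h compound exposure at 37 C with human liver microsomes and NADPH, each 0.5 mg/mL final.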
# [5] = p53 small molecule agonists, cell-based qHTS assay with human liver microsomes: qHTS cell viability counter screen (AID 1963579); also: nearly all actives have a fitted effect of over 45% in size
# Summary of the method: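 Cytotoxicity counter screen: p53RE-bla, 4,000 cells/well; 5 h settle, 37 C/5% CO2; cpd + HLM 0.5 mg/mL + NADPH 0.5 mg/mL (final); 16 h, 37 C; CellTiter-Glo, 30 min RT, luminescence.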
# [6] = p53 small molecule agonists, cell-based qHTS assay with rat liver microsomes: qHTS cell viability counter screen (AID 1963580); also: nearly all actives have a fitted effect of over 45% in size
# Summary of the method: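 p53RE-bla HCT-116 cells (4,000/well) rested 5 h at 37 C, then given Tox21 compounds in DMSO with rat liver microsomes (0.5 mg/mL final) plus NADPH (0.5 mg/mL final) for 16 h at 37 C. Viability read by CellTiter-Glo luminescence after 30 min at room temperature.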
# [7] = p53 small molecule agonists, cell-based qHTS assay: qHTS cell viability counter screen (AID 1963581); also: nearly all actives have a fitted effect of over 45% in size
# Summary of the method: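 p53RE-bla HCT-116 cells were exposed to compounds for 16 h at 37 C; after the beta-lactamase FRET read in the same wells, CellTiter-Glo was added and luminescence (intracellular ATP) read after 30 min at room temperature.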
# [8] = p53 small molecule agonists, cell-based qHTS assay (AID 1963582; active = well fitted activation curve with a large enough effect in the signal ratio in the repeat runs, not every such curve was filed as active; the % refers to the signal ratio)
# Summary of the method: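 p53RE-bla beta-lactamase reporter cells rested 5 h at 37 C/5% CO2, then received compounds in DMSO by pin transfer and were incubated 16 h at 37 C. LiveBLAzer B/G FRET substrate was loaded for 2 h at room temperature before fluorescence reading.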
# [9] = molecular target: 5-hydroxytryptamine receptor 2A (Homo sapiens) (UniProt P28223); test: 5-hydroxytryptamine receptor 2A (HTR2A) small molecule antagonists, cell-based qHTS assay (AID 1963586); also: nearly all actives have a fitted effect of over 45% in size; also: potency is read from the fitted curve at half-maximal effect
# Summary of the method: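 Antagonist-mode intracellular calcium assay: DOI (4 nM) added after 5 min compound pre-incubation at room temperature to dye-loaded HTR2A-CHO cells. Fluorescence followed for 3 min, sampled every second.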
# [10] = molecular target: 5-hydroxytryptamine receptor 2A (Homo sapiens) (UniProt P28223); test: 5-hydroxytryptamine receptor 2A (HTR2A) small molecule agonists, cell-based qHTS assay (AID 1963587); also: nearly all actives have a fitted effect of over 30% in size; also: potency is read from the fitted curve at half-maximal effect
# Summary of the method: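 HTR2A-CHO cells, plated 18 h at 37 C/5% CO2, dye-loaded 1 h at 37 C; compounds in DMSO added by pin tool (agonist mode). Intracellular calcium flux read as kinetic fluorescence on FDSS over 2 min at 1 s intervals.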
# [11] = molecular target: Muscarinic acetylcholine receptor M1 (Homo sapiens) (UniProt P11229); test: Cholinergic receptor muscarinic 1 (CHRM1) small molecule antagonists, cell-based qHTS assay (AID 1963588); also: nearly all actives have a fitted effect of over 40% in size; also: potency is read from the fitted curve at half-maximal effect
# Summary of the method: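 CHRM1-CHO calcium-flux assay, antagonist mode. Cells were seeded 18 h, dye-loaded 1 h at 37 C and given compound for 5 min at RT, then acetylcholine was added at 50nM. FDSS fluorescence was read 3 min; 15 concentrations, three runs.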
# [12] = molecular target: Muscarinic acetylcholine receptor M1 (Homo sapiens) (UniProt P11229); test: Cholinergic receptor muscarinic 1 (CHRM1) small molecule agonists, cell-based qHTS assay (AID 1963589); also: nearly all actives have a fitted effect of over 35% in size; also: potency is read from the fitted curve at half-maximal effect
# Summary of the method: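 CHO cells stably expressing human CHRM1, seeded 18 h at 37 C/5% CO2, dye-loaded 1 h at 37 C, then given compound in agonist mode; intracellular calcium fluorescence read kinetically at 1 s intervals. Fifteen concentrations, three independent runs.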
# [13] = cAMP Responsive Elements (CRE) small molecule agonists, cell-based qHTS assay (AID 1963590)
# Summary of the method: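 CRE-bla HEK 293T cells in DMEM with 10% dialyzed FBS, NEAA, pyruvate and 25 mM HEPES were plated 18 h at 37 C/5% CO2, then exposed to compounds in DMSO for 3 h before LiveBLAzer B/G FRET substrate addition.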
# [14] = cAMP Responsive Elements (CRE) small molecule antagonists, cell-based qHTS assay (AID 1963591; active = well fitted inhibition curve with a large enough effect in the signal ratio in the repeat runs, not every such curve was filed as active; the % refers to the signal ratio)
# Summary of the method: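 CRE-bla HEK293T cells were plated 18 h at 37 °C/5% CO2, pinned with compound in DMSO, then stimulated with NKH477 at 0.25 uM final for 3 h. LiveBLAzer B/G FRET substrate was added and plates incubated 2 h at room temperature.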
# [15] = molecular target: Beta-2 adrenergic receptor (Homo sapiens) (UniProt P07550); test: Adrenergic beta2 receptor (ADRB2) small molecule antagonists, cell-based qHTS assay (AID 1963592); also: series mostly up to about 92 µM; nearly all actives have a fitted effect of over 50% in size
# Summary of the method: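 Cells (CHO, stable ADRB2 overexpression) incubated 18-20hr at 37C; compounds added from DMSO; agonist mix (1nM isoproterenol, 100uM IBMX, 25uM Ro-20-1724) added; 0.5hr RT; d2-cAMP and anti-cAMP-cryptate added; 1hr RT; 665/615 nm read.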
# [16] = molecular target: Beta-2 adrenergic receptor (Homo sapiens) (UniProt P07550); test: Adrenergic beta2 receptor (ADRB2) small molecule agonists, cell-based qHTS assay (AID 1963593); also: potency is read from the fitted curve at half-maximal effect;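 as to activation: CHO cells stably overexpressing human ADRB2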
# Summary of the method: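 CHO cells stably over-expressing ADRB2 were plated overnight at 37C, then dosed with compounds plus a stimulation mix containing 100uM IBMX and 25uM Ro-20-1724 for 0.5hr at room temperature. cAMP was measured by HTRF competition, 1hr.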
# [17] = molecular target: D(2) dopamine receptor (Homo sapiens) (UniProt P14416); test: Dopamine D2 receptor (DRD2) small molecule agonists, cell-based qHTS assay (AID 1963594); also: nearly all actives have a fitted effect of over 35% in size
# Summary of the method: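 HEK293 cells stably expressing DRD2 were cultured 24 h at 37 C, then given Ro20-1724 (0.1 mM final) and compounds for 10 min at room temperature. NKH477 (200nM) was then added for 30 min. cAMP was read by HTRF.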
# [18] = molecular target: D(2) dopamine receptor (Homo sapiens) (UniProt P14416); test: Dopamine D2 receptor (DRD2) small molecule antagonists, cell-based qHTS assay (AID 1963595; active = well fitted inhibition curve with a large enough effect in the signal ratio in the repeat runs, with a control signal flat; the % refers to the signal ratio)
# Summary of the method: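 Antagonism was scored as restored cAMP in HEK293-DRD2 cells. These cells were stimulated with 200 nM NKH477 and 12 nM quinpirole for 30 min at room temperature, in the presence of 0.1 mM Ro20-1724.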
# [19] = p53 small molecule agonists, cell-based qHTS assay with rat liver microsomes (AID 1963578)
# Summary of the method: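 Cells carrying a p53 response element–beta-lactamase reporter were plated and rested 5 h, then dosed with compound in DMSO plus rat liver microsomes and NADPH, each at 0.5 mg/mL final. After 16 h at 37 C, LiveBLAzer substrate was added for 2 h.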
# [20] = molecular target: KiSS-1 receptor (Homo sapiens) (UniProt Q969F8); test: Human kisspeptin (KISS1R) small molecule agonists, calcium flux assay in KISS1R-HEK293 cells (AID 1920064; active = well fitted curve in the direction sought with a large enough effect in the repeat runs; an effect the other way counts as inactive or inconclusive)
# Summary of the method: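 HEK293 cells stably expressing human KISS1R were plated 18 h at 37 °C, loaded with calcium dye for 1 h at 37 °C, then given compound by pin tool. Fluorescence (Ex/Em 480/540) was read kinetically for 3 min.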
# 5-hydroxytryptamine receptor 2A (Homo sapiens), sequence (P28223 whole entry, looked up): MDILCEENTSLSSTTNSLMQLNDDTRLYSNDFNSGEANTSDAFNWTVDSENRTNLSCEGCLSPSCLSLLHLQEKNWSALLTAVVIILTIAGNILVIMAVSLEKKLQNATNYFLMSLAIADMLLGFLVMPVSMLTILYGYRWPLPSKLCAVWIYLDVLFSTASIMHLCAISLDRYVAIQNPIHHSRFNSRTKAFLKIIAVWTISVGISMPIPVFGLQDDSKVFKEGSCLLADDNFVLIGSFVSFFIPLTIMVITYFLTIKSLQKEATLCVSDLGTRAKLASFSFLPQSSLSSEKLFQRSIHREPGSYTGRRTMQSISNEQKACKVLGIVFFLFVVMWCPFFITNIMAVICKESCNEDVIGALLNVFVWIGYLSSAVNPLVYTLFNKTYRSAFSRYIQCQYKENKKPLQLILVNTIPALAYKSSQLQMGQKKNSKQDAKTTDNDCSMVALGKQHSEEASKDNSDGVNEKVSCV
# KiSS-1 receptor (Homo sapiens), sequence (Q969F8 whole entry, looked up): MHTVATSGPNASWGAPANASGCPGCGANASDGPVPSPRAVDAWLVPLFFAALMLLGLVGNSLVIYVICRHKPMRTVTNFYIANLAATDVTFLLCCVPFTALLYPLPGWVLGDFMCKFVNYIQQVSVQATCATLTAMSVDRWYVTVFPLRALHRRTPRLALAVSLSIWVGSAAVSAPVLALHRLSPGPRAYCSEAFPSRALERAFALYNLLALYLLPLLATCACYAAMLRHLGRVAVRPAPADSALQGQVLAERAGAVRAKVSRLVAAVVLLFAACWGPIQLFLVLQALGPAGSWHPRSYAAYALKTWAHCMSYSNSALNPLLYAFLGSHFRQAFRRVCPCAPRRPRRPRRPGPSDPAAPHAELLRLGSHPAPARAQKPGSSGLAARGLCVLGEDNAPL
# Beta-2 adrenergic receptor (Homo sapiens), sequence (P07550 whole entry, looked up): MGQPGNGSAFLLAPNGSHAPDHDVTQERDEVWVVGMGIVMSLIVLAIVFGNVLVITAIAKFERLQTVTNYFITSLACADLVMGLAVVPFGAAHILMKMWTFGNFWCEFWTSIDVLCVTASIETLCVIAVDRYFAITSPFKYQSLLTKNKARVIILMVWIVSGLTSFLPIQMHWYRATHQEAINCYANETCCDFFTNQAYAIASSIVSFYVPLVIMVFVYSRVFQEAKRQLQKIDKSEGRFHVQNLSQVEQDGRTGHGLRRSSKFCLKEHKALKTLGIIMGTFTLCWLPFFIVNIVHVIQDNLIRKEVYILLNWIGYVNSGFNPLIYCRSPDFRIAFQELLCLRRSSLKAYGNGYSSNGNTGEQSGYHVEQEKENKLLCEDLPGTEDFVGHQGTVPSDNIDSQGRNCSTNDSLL
# Muscarinic acetylcholine receptor M1 (Homo sapiens), sequence (P11229 whole entry, looked up): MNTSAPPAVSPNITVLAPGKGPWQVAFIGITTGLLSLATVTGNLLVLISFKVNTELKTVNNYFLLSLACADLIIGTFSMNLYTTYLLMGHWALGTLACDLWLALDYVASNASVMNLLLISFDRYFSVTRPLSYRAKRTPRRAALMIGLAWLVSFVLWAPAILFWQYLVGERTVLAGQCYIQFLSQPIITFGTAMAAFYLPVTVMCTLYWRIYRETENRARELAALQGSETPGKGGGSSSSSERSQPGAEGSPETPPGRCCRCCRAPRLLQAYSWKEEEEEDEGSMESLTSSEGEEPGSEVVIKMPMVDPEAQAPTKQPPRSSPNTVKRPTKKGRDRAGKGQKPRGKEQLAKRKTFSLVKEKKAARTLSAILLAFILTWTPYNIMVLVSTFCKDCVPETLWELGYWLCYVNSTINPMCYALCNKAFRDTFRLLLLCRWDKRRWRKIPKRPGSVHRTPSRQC
# D(2) dopamine receptor (Homo sapiens), sequence (P14416 whole entry, looked up): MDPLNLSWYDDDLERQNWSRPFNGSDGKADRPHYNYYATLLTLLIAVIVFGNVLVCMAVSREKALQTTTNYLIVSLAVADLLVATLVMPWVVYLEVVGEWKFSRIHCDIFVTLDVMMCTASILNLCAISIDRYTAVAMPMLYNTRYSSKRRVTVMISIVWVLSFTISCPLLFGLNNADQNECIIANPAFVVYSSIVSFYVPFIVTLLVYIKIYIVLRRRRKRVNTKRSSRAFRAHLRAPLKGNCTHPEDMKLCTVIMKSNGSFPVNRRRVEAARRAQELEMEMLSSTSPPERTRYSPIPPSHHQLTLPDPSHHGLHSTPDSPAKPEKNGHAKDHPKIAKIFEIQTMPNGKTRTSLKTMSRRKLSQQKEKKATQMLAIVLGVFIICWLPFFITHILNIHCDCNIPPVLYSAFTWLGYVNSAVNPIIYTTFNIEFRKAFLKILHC
Compound,Potency [1],Potency [2],Potency [3],Potency [4],Potency [5],Potency [6],Potency [7],Potency [8],Potency [9],Potency [10],Potency [11],Potency [12],Potency [13],Potency [14],Potency [15],Potency [16],Potency [17],Potency [18],Potency [19],Potency [20]
CCCCOC(=O)C(C)OC(=O)CCC (stereo not given),inactive,inactive,inactive,inactive,inactive,inactive,inactive,inactive,inactive,inactive,inactive,inactive,inactive,inactive,inactive,inactive,inactive,inactive,–,–
Cc1ccc(N(C)C)cc1,inactive,inactive,inactive,inactive,inactive,inactive,inactive,inactive,inactive and 133 nM (active),inactive,–,inactive,inactive,inactive,inactive,inactive,inactive,inactive,inactive,–
Nc1cccc2c1CN(C1CCC(=O)NC1=O)C2=O (stereo not given),inactive,inactive,inactive,inactive,inactive,inactive,inactive,inactive,inactive,inactive,inactive,inactive,inactive,inactive,inactive,inactive,inactive,inactive,inactive,inactive
Cc1[nH]cnc1-c1ccc(Cl)cc1,inactive,inactive,inactive,inactive,inactive,inactive,inactive,inactive,inactive,inactive,inactive,inactive,inactive,inactive,inactive,inactive,inactive,inactive,inactive,inactive
COC(=O)c1ccccc1C(=O)c1ccc(OCCN2CCCCC2)cc1,inactive,inactive,inactive,inactive,inactive,inactive,inactive,inactive,inactive,inactive,36.5 nM (active),inactive,inactive,inactive,inactive,–,inactive,inactive,inactive,inactive
CCOC(=O)OC(=O)OCC,inactive,inactive,–,–,inactive,inactive,inactive,inactive,inactive,–,inactive,inactive,inactive,inactive,inactive,inactive,inactive,inactive,inactive,–
Cc1nc(-c2ccc3c(c2)CCN(CCC2CCC(NC(=O)/C=C/c4ccc(F)cc4)CC2)CC3)no1 (stereo not given),inactive,inactive,inactive,inactive,inactive,inactive,inactive,inactive,inactive,inactive,266 nM (active),inactive,inactive,inactive,inactive,inactive,inactive,inactive,inactive,inactive
NS(=O)(=O)c1cc2c(cc1C(F)(F)F)NC(Cc1ccccc1)NS2(=O)=O (stereo not given),inactive,inactive,–,inactive,inactive,inactive,inactive,inactive,inactive,inactive,inactive,inactive,inactive,inactive,inactive,1500 nM (active),inactive,inactive,–,–
NC(=O)NS(=O)(=O)c1ccc(Cl)cc1,inactive,inactive,inactive,inactive,inactive,inactive,inactive,inactive,inactive,inactive,inactive,inactive,inactive,inactive,inactive,inactive,inactive,–,inactive,inactive
CCC(=O)OC/C=C(\C)CCC=C(C)C,inactive,inactive,inactive,inactive,inactive,inactive,inactive,inactive,inactive,inactive,inactive,inactive,inactive,inactive,inactive,inactive,inactive,inactive,inactive,inactive
COc1cc(OC)nc(O[C@H](C(=O)O)C(OC)(c2ccccc2)c2ccccc2)n1,inactive,inactive,inactive,inactive,inactive,inactive,inactive,inactive,inactive,inactive,inactive,inactive,inactive,inactive,inactive,inactive,inactive,inactive,inactive,inactive
COc1ccc(C(=O)CC(=O)c2ccc(C(C)(C)C)cc2)cc1,inactive,inactive,inactive,inactive,inactive,inactive,inactive,inactive,inactive,inactive,inactive,inactive,inactive,inactive,inactive,–,inactive,inactive,inactive,inactive
CC(C)(C)c1ccc(C(=O)CCCCl)cc1,inactive,23700 nM (active),–,inactive,inactive,inactive,inactive,inactive,inactive,inactive,inactive,inactive,–,inactive,inactive,–,inactive,inactive,inactive,–
O=C1OC2(c3cc(Br)c(O)c(Br)c3Oc3c2cc(Br)c(O)c3Br)c2c(Cl)c(Cl)c(Cl)c(Cl)c21,4.86 µM (active) and 18.6 µM (active),inactive,–,–,inactive,inactive,inactive,–,inactive,17.4 µM (active) and 33.4 µM (active),inactive,49.1 µM (active) and 33.4 µM (active),inactive,–,inactive,inactive,inactive,inactive,–,–
Cc1ccc(-c2ccccc2)cc1,inactive,inactive,inactive,inactive,inactive,inactive,inactive,inactive,inactive,inactive,inactive,inactive,inactive,inactive,–,inactive,inactive,inactive,inactive,inactive
